ELG1 genotox = inducers of genotoxicity in HEK293T ELG1-luciferase cells. HEK293T ELG1-luciferase reporter, luminescence, 16 h. Potency, µM (series often up to 46 µM), for the others: at the highest dose activity change, positive = activation, actives largely listed as activators. 1.3% of 330,000 active. AID 504466; note: % of control where 0% means no effect; nearly all actives have a fitted effect of over 60% in size
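Quantitative HTS format in 1536-well plates. HEK293T ELG1-luciferase reporter cells receive test compound and are incubated 16 hr at 37 °C, 5% CO2; ONE-Glo added, 30 min room temperature, then luminescence read.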
KinaseGlo FLuc = blocks Kinase-Glo luciferase, a counter-screen artifact; Q27757; Kinase-Glo luciferase, ATP luminescence, 8 min; Potency, µM (highest dose often 38.3 µM), for inactives: top-dose activity change, negative = inhibition, actives largely listed as inhibitors; 0.28% of 200,000 active; note: % is set by controls: 0 for no effect and ±100 for the full control effect; nearly all actives have a fitted effect of over 60% in size
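Light output from Kinase-Glo luciferase with luciferin and 10 uM ATP in 50 mM imidazole pH 7.2, KCl, MgCl2, Tween 20, BSA; compound pin-delivered, 8-min ambient incubation, then luminescence read.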
Rab9 prom act = Rab9 promoter activation | Huh7 Rab9 promoter-luciferase reporter, luminescence, 24 h | Potency, µM (highest dose often 9.22 µM), for the others: at the top dose activation, negative = inhibition, actives largely listed as activators | 2.8% of 320,000 active | AID 485297; note: % of control where 0% means no effect; nearly all actives have a fitted effect of over 60% in size
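Stable Rab9-luc Huh7, 1500 cells/well, 2 h settle; cmpd in DMSO, 24 h, 37 °C/5% CO2; luciferase reagent 10 min RT; luminescence.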
FLuc modulator = counter-screen for miR-21 project: firefly luciferase inhibitors or activators | purified FLuc, Km substrates, luminescence inhibition | Potency, µM (doses to about 57.5 µM), for inactives: at the highest dose activity change, negative = inhibition, actives largely listed as inhibitors | 6.9% of 360,000 active;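 note: plate controls were vehicle for no effect and reference inhibitor for full effect; nearly all actives have a fitted effect of over 55% in size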
Target sequence (P08659 whole entry, looked up): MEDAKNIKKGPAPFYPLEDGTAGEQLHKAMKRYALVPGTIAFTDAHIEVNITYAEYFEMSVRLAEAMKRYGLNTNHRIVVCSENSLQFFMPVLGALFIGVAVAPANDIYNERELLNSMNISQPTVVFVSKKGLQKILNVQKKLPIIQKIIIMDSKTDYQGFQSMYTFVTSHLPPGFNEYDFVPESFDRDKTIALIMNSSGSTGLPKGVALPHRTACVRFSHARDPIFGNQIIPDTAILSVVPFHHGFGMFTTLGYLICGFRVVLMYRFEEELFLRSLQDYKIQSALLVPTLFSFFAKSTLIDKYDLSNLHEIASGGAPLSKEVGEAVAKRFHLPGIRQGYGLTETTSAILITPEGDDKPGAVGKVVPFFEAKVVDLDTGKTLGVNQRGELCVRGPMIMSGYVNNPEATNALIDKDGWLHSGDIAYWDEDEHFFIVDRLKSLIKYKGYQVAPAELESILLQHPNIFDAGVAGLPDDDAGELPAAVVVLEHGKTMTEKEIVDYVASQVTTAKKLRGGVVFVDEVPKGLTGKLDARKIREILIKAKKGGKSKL
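Purified P. pyralis luciferase (10nM final) with 10uM D-luciferin and 10uM ATP (Km levels) in 50mM Tris acetate pH 7.5, 10mM Mg acetate, 0.01% Tween-20, 0.05% BSA; qHTS 6-point titration, ~60 µM downward; luminescence read.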
NPC1 prom act = activates the NPC1 promoter | 2.4% of 320,000 active | Potency, µM (top dose mostly 9.22 µM), inactives show top-dose activation, actives largely listed as activators | Huh7 NPC1 promoter luciferase reporter, 24 h; note: % of control where 0% means no effect; nearly all actives have a fitted effect of over 60% in size
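Stably transfected Huh7 (NPC1 promoter→luciferase), 1500 cells/well in Opti-MEM + 10% FBS, 2 h settle, then compound 24 h at 37 °C. Luminescence after 10 min with Amplite reagent.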
SMN2 splice enh = increases expression of the SMN2 splice variant; HEK293 SMN2-luciferase splicing reporter, luminescence, 30-36 h; Potency, µM (doses to about 46.1 µM), for the others: at the highest dose activity change, positive = activation, usual class: activators; 2.8% of 210,000 active; AID 1458; note: % of control where 0% means no effect; nearly all actives have a fitted effect of over 55% in size
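qHTS luciferase splicing reporter: luminescence rises when SMN2 exon 7 is included in transfected HEK293 cells. Compound exposure lasted 30-36 h at 37C, with 4.5 mM final sodium butyrate as control, followed by a ONE-Glo read.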
* hit, by the source's call; ? = inconclusive; nt = no result given; [ ] = another dose, or the depositor's remark. This is a sample that favours compounds with a hit; in the whole collection about 7.5% have one here. Calls come from the whole dose curve; as a rule, active = well fitted curve in the direction sought with a large enough effect; inconclusive = small, poorly fitted or top-dose-only effect, or another doubt; inactive = no such curve, though single readings can be large; an effect the other way counts as inactive or inconclusive. Potency is the fitted concentration of half-maximal effect.

SMILES	ELG1 genotox	KinaseGlo FLuc	Rab9 prom act	FLuc modulator	NPC1 prom act	SMN2 splice enh
COc1ccc(C(=O)N(c2ccc(C)cc2)S(=O)(=O)c2ccc(C)cc2)cc1	nt	nt	nt	-1%	nt	nt
COc1cc2c(cc1OC)CN(C(=O)c1ccc(Cl)c(S(=O)(=O)N3CCCC3)c1)CC2	-1%	nt	nt	nt	nt	nt
C=CCN1C(=O)/C(=C\C(C)=C\c2ccccc2)SC1=S	?	nt	1%	8.5µM*	14%	nt
COc1cccc(-n2c(SCC(=O)Nc3cccc(Cl)c3)nc3c(oc4ccccc43)c2=O)c1	nt	nt	nt	1%	nt	-5%
COc1ccc(-c2cc(C(=O)N3CCN(C(c4ccccc4)c4ccccc4)CC3)no2)cc1OC	-6%	-7%	3%	7%	-8%	-4%
Cc1cccc(C(=O)NCC(=O)OCC(=O)c2ccc(C)s2)c1	3%	nt	nt	nt	nt	nt
CC(C)(C)c1ccc(OCC(=O)N2CCN(c3ccccn3)CC2)cc1	-3%	nt	-1%	12µM*	6%	nt
Clc1ccc(CN=C2Nc3ccccc3CS2)cc1	?	-3%	2.2µM*	6µM*	3.2µM*	13µM*
Cc1[nH]n(-c2ccccc2)c(=O)c1N=Nc1cccc([N+](=O)[O-])c1	0%	nt	19%	13µM*	27%	nt
Cc1nn(-c2ccc(N3CCCC3)nn2)c(C)c1CCC(=O)NCc1ccc(F)cc1	nt	nt	nt	5%	nt	nt
CCOc1ccc(C(=O)COC(=O)CNC(=O)C2CCCCC2)cc1	2%	nt	-5%	9.5µM*	-2%	nt
COc1ccc(C#Cc2ccc3c(=O)c4ccccc4n(C)c3c2)cc1	-4%	nt	-1%	-17%	-2%	nt
COc1ccc(/C=C2\SC(=S)N(CCCC(=O)Nc3ccc(O)cc3)C2=O)cc1	-1%	nt	-17%	?	-10%	nt
COc1ccccc1C(=O)Nc1cc(-c2ccc(C)cc2)no1	?	nt	?	6µM*	?	?
COc1ccc(NC(=O)CCc2c(C)nn(-c3ccc(N4CCOCC4)nn3)c2C)cc1Cl	nt	nt	nt	21µM*	nt	nt
COc1cccc2sc3ccc(C#CC4(N)CCCCC4)cc3c(=O)c12	11%	nt	21%	19µM*	24%	nt
COc1ccccc1-c1noc2ncnc(Nc3cccc(C)c3C)c12	-4%	nt	-2%	5%	-3%	nt
CC(C)c1ccc(NC(=O)C2CC3CCC2C3)cc1 (configuration not stated)	21µM*	nt	3.2µM*	11µM*	3.5µM*	nt
O=C(Nc1cnc2sccn2c1=O)c1ccccc1Cl	18µM*	?	?	15µM*	1.6µM*	23%
O=C(NCCS(=O)(=O)N1CCN(c2ccc(F)cc2)CC1)c1cc(=O)c2ccccc2o1	nt	nt	nt	-2%	nt	nt
CCCCn1c(N)c(N(C)C(=O)c2ccc(Br)o2)c(=O)[nH]c1=O	1%	nt	-7%	nt	-3%	nt
O=C1NC(NS(=O)(=O)c2ccccc2)(C(F)(F)F)C(=O)N1c1cccc(Cl)c1 (configuration not stated)	0%	nt	-3%	-1%	-1%	nt
COC(=O)c1ccc(CNC(=O)C(NC(=O)c2ccco2)C(C)C)cc1 (configuration not stated)	2%	nt	-1%	1%	-2%	nt
O=C(O)c1ccccc1C(=O)Nc1ccc(Br)c(C(F)(F)F)c1	1%	nt	0%	19µM*	-4%	nt
O=C(Nc1ccc2ncccc2c1)c1cccc(Br)c1	?	nt	2.5µM*	11µM*	?	nt
Cc1ccc(N=Nc2c(C)[nH]n(-c3ccccc3)c2=O)c(C)c1	14%	0%	-4%	-2%	-6%	nt
COc1ccc(C2CN=NC23CCCc2ccccc2C3=O)cc1 (configuration not stated)	-4%	-2%	-1%	-18%	-1%	-26%
O=C(Nc1cccc(-c2nnco2)c1)c1cccs1	-1%	nt	0%	-27%	3%	nt
Cc1c(NC(=O)c2ccc(-c3ccccc3)cc2)cccc1C(=O)O	0.29µM*	nt	?	0.6µM*	?	nt

Bioassay records: PubChem, National Center for Advancing Translational Sciences (NCATS)
